This passage reports NF-kB reporter, IRF reporter and viability score results from the supplement of paper PMC10646978.

Structures are written as SMILES. ± gives the standard deviation.

What all share (conditions): modulator concentration 10 µM
The test system of experiment [1] is RAW-Dual (murine macrophage reporter line). Briefly: NF-kB reporter (SEAP) activity fold change vs agonist alone; higher = enhanced NF-kB activity. Put shortly: (§1)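 RAW-Dual murine macrophage reporter cells were seeded at 50 000 per well in 384-well plates and pre-incubated 1 hour at 37 °C with compound pin-transferred to 10 μM final. After 1 hour, a PRR agonist was added and cells incubated overnight. Supernatant NF-κB (SEAP, QUANTI-Blue, 620 nm absorbance) and IRF (Lucia luciferase, QUANTI-Luc, luminescence) signals were divided by the mean agonist-only control on the same plate to give fold change. Two replicate plates were averaged, with errors by propagation.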

Experiment [2] has the same test system. As to the kind of experiment: IRF reporter (Lucia luciferase) activity fold change vs agonist alone; higher = enhanced IRF activity. Put shortly: as §1
The test system is the same in experiment [3]. Briefly: viability score (confluency relative to resting cells, overnight) (fraction); higher = more viable, active = viable (0.7 or more). Put shortly: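 Compound was added at a final 10 μM to RAW-Dual macrophages in 384-well plates and left overnight. Confluency was imaged with IncuCyte, and two masks were generated in IncuCyte software over all imaged wells. Each viability score is confluency relative to resting cells, and a compound met the cutoff only when both masks were above 70% of resting cells.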

Where [4] appears, read: agonist: CpG ODN 1826 0.5 ug/mL.

With `CNC(=NC#N)NCCSCc1nc[nH]c1C`, the NF-kB reporter came out at 0.952 ± 0.073 in experiment [1] (setting [4]), 0.94 ± 0.11 in experiment [1] (agonist: LPS 0.1 ug/mL) and 1.03 ± 0.16 in experiment [1] (agonist: MPLA […]). Moreover, the IRF reporter was determined as 1.01 ± 0.032 in experiment [2] (agonist: 3'3'-cGAMP 10 ug/mL), 1.21 ± 0.14 in experiment [2] (agonist: LPS 0.1 ug/mL) and 1.36 ± 0.16 in experiment [2] (agonist: MPLA […]). Besides, the viability score in experiment [3] was 1.03 (active).

On to `CNc1nc(Nc2ccc(C)c(C)c2)c2nccnc2n1`, for which the NF-kB reporter was 0.992 ± 0.063 in experiment [1] (setting [4]), 1.03 ± 0.092 in experiment [1] (agonist: LPS 0.1 ug/mL) and 1.09 ± 0.09 in experiment [1] (agonist: MPLA […]). In addition, the IRF reporter in experiment [2] (agonist: 3'3'-cGAMP 10 ug/mL) stood at 0.992 ± 0.069; in experiment [2] (agonist: LPS 0.1 ug/mL) it was 1.01 ± 0.19; in experiment [2] (agonist: MPLA […]) it was 1.22 ± 0.42. For the same compound, the viability score in experiment [3] was 0.929 (active).

Regarding `CCCc1cc(=O)[nH]c(=S)[nH]1`, the NF-kB reporter in experiment [1] (setting [4]) worked out at 1.37 ± 0.11; in experiment [1] (agonist: LPS 0.1 ug/mL) it was 1.07 ± 0.05; in experiment [1] (agonist: MPLA […]), 1.3 ± 0.11. Moreover, the IRF reporter in experiment [2] (agonist: 3'3'-cGAMP 10 ug/mL) turned out to be 0.611 ± 0.028; in experiment [2] (agonist: LPS 0.1 ug/mL), 1.03 ± 0.082; in experiment [2] (agonist: MPLA […]), 0.903 ± 0.076. Moreover, the viability score in experiment [3] was 1.02 (active).

For the compound `O=c1oc2c(O)c(O)cc3c(=O)oc4c(O)c(O)cc1c4c23`, the NF-kB reporter in experiment [1] (setting [4]) was 1.05 ± 0.32; in experiment [1] (agonist: LPS 0.1 ug/mL), 0.944 ± 0.051; in experiment [1] (agonist: MPLA […]), 0.963 ± 0.1. Further, the IRF reporter came to 0.85 ± 0.055 in experiment [2] (agonist: 3'3'-cGAMP 10 ug/mL), 1.11 ± 0.12 in experiment [2] (agonist: LPS 0.1 ug/mL) and 1.1 ± 0.22 in experiment [2] (agonist: MPLA […]). For the same compound, the viability score in experiment [3] was 0.997 (active).

For the compound `O=C(CCC1CCCCC1)Nc1ccc(Br)cc1`, the figures for the NF-kB reporter in experiment [1] (setting [4]), in experiment [1] (agonist: LPS 0.1 ug/mL) and in experiment [1] (agonist: MPLA […]) were 1.02 ± 0.068, 0.98 ± 0.074 and 1.07 ± 0.029, respectively. Moreover, the IRF reporter in experiment [2] (agonist: 3'3'-cGAMP 10 ug/mL) was determined as 0.591 ± 0.029; in experiment [2] (agonist: LPS 0.1 ug/mL) it was 0.922 ± 0.048; in experiment [2] (agonist: MPLA […]) it was 0.976 ± 0.096. Moreover, in experiment [3], the viability score is 0.986 (active).

With `COc1ccc(-c2[nH]c(-c3cccc(OC)c3)nc2SCC(=O)NC2CCCC2)cc1`, the NF-kB reporter in experiment [1] (setting [4]) came to 0.849 ± 0.074; in experiment [1] (agonist: LPS 0.1 ug/mL) it was 1.13 ± 0.056; in experiment [1] (agonist: MPLA […]) it was 1.91 ± 0.15. Further, the figures for the IRF reporter in experiment [2] (agonist: 3'3'-cGAMP 10 ug/mL), in experiment [2] (agonist: LPS 0.1 ug/mL) and in experiment [2] (agonist: MPLA […]) were 0.438 ± 0.026, 0.824 ± 0.044 and 1.85 ± 0.14, respectively. In addition, in experiment [3], the viability score is 1 (active).

As for `COC(=O)c1ccc(CSc2ccc3nnc(-c4cccc(F)c4)n3n2)o1`, the values for the NF-kB reporter in experiment [1] (setting [4]), in experiment [1] (agonist: LPS 0.1 ug/mL) and in experiment [1] (agonist: MPLA […]) were 1 ± 0.08, 1.18 ± 0.072 and 1.03 ± 0.062, respectively. Further, the IRF reporter came to 0.966 ± 0.035 in experiment [2] (agonist: 3'3'-cGAMP 10 ug/mL), 1.05 ± 0.082 in experiment [2] (agonist: LPS 0.1 ug/mL) and 0.968 ± 0.093 in experiment [2] (agonist: MPLA […]). Moreover, the viability score in experiment [3] is 0.998 (active).

For `CCN(CC)S(=O)(=O)c1ccc(C(=O)Nc2cc(C)nn2-c2nc(C)c(C)c(=O)[nH]2)cc1`, the values for the NF-kB reporter in experiment [1] (setting [4]), in experiment [1] (agonist: LPS 0.1 ug/mL) and in experiment [1] (agonist: MPLA […]) were 0.153 ± 0.012, 0.267 ± 0.065 and 0.434 ± 0.015, respectively. Also, the IRF reporter in experiment [2] (agonist: 3'3'-cGAMP 10 ug/mL) worked out at 0.883 ± 0.05; in experiment [2] (agonist: LPS 0.1 ug/mL) it was 0.957 ± 0.099; in experiment [2] (agonist: MPLA […]), 0.994 ± 0.086. For the same compound, the viability score in experiment [3] was 0.99 (active).

For the compound `CC(=O)OC1(C(C)=O)CCC2C3C=C(C)C4=CC(=O)CCC4(C)C3CCC21C` (stereo not drawn), the NF-kB reporter is 1.18 ± 0.088 in experiment [1] (setting [4]), 1.08 ± 0.054 in experiment [1] (agonist: LPS 0.1 ug/mL) and 1.21 ± 0.026 in experiment [1] (agonist: MPLA […]). Further, the results for the IRF reporter in experiment [2] (agonist: 3'3'-cGAMP 10 ug/mL), in experiment [2] (agonist: LPS 0.1 ug/mL) and in experiment [2] (agonist: MPLA […]) were 1.04 ± 0.069, 0.875 ± 0.1 and 0.986 ± 0.14, respectively. The viability score in experiment [3] is 0.995 (active).

In the case of `COc1ccc(-c2cc(CNC(=O)C3CCC3)no2)cc1`, the NF-kB reporter came out at 1.15 ± 0.075 in experiment [1] (setting [4]), 1.02 ± 0.1 in experiment [1] (agonist: LPS 0.1 ug/mL) and 0.934 ± 0.034 in experiment [1] (agonist: MPLA […]). Besides, the IRF reporter in experiment [2] (agonist: 3'3'-cGAMP 10 ug/mL) stood at 0.877 ± 0.052; in experiment [2] (agonist: LPS 0.1 ug/mL), 1.06 ± 0.086; in experiment [2] (agonist: MPLA […]), 0.986 ± 0.23. The viability score in experiment [3] is 0.995 (active).

For `COc1ccc(C(=O)OCCCN2C(=O)c3ccccc3C2=O)cc1`, the NF-kB reporter in experiment [1] (setting [4]) worked out at 0.926 ± 0.15; in experiment [1] (agonist: LPS 0.1 ug/mL) it was 0.986 ± 0.093; in experiment [1] (agonist: MPLA […]) it was 0.916 ± 0.071. Also, the IRF reporter is 0.967 ± 0.036 in experiment [2] (agonist: 3'3'-cGAMP 10 ug/mL), 1.26 ± 0.13 in experiment [2] (agonist: LPS 0.1 ug/mL) and 1.41 ± 0.2 in experiment [2] (agonist: MPLA […]). Besides, the viability score in experiment [3] is 1 (active).

On to `C=CC(C)(O)CCC=C(C)C` (stereo not drawn), for which the NF-kB reporter was 0.988 ± 0.085 in experiment [1] (setting [4]), 0.841 ± 0.062 in experiment [1] (agonist: LPS 0.1 ug/mL) and 0.999 ± 0.11 in experiment [1] (agonist: MPLA […]). Besides, the IRF reporter in experiment [2] (agonist: 3'3'-cGAMP 10 ug/mL) was 1.01 ± 0.038; in experiment [2] (agonist: LPS 0.1 ug/mL) it was 1.22 ± 0.16; in experiment [2] (agonist: MPLA […]), 1.34 ± 0.28. Further, the viability score in experiment [3] is 1.03 (active).

For the compound `CCc1cccc2c3c([nH]c12)C(CC)(CC(=O)O)OCC3` (stereo not drawn) [Prestw-231], the NF-kB reporter in experiment [1] (setting [4]) turned out to be 0.957 ± 0.25; in experiment [1] (agonist: LPS 0.1 ug/mL), 0.995 ± 0.066; in experiment [1] (agonist: MPLA […]) it was 1.19 ± 0.15. Further, the IRF reporter amounted to 0.926 ± 0.039 in experiment [2] (agonist: 3'3'-cGAMP 10 ug/mL), 1.24 ± 0.15 in experiment [2] (agonist: LPS 0.1 ug/mL) and 1.32 ± 0.24 in experiment [2] (agonist: MPLA […]). In addition, in experiment [3], the viability score is 0.989 (active).

Consider `O=C1OC(c2ccc3ccccc3c2)=NC1=Cc1ccc(Cl)c([N+](=O)[O-])c1`, for which the NF-kB reporter in experiment [1] (setting [4]) was determined as 0.973 ± 0.079; in experiment [1] (agonist: LPS 0.1 ug/mL), 1.07 ± 0.067; in experiment [1] (agonist: MPLA […]) it was 0.881 ± 0.053. Further, the IRF reporter in experiment [2] (agonist: 3'3'-cGAMP 10 ug/mL) was 0.976 ± 0.03; in experiment [2] (agonist: LPS 0.1 ug/mL), 1.53 ± 0.14; in experiment [2] (agonist: MPLA […]) it was 1.16 ± 0.2. Besides, the viability score in experiment [3] was 1.01 (active).
